Source: PubChem BioAssay (NCATS)
Records with an inconclusive call do not appear. Activity calls are given as the source filed them. The call rests on the fitted dose curve; in most records, active means well fitted curve in the direction sought with a large enough effect; inconclusive means small, poorly fitted or top-dose-only effect, or another doubt; inactive means no such curve, though single readings can be large; an effect the other way counts as inactive or inconclusive.

Tests used:
[1] = HEK293 12hr Apoptosis Induction qHTS against the NCATS CANVASS Library (AID 1347361); further: potency means the concentration at half of the fitted maximal effect
Method in brief: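 Read-out: Caspase-Glo 3/7 luminescence (DEVD substrate), 15 min RT. Preceded by 12 h compound exposure of HEK293, 500 cells/well, 11-pt qHTS titration; doxorubicin titration as control.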

[2] = G06 Cancer Cell Toxicity qHTS against the NCATS CANVASS Library (AID 1347368); further: nearly all actives have a fitted effect of over 60% in size; further: potency means the concentration at half of the fitted maximal effect; on activity change, negative = cytotoxic: series mostly up to about 46 µM; on the % scale 0 is the no-effect control and ±100 the full control effect
Method in brief: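 Cells were plated at 500 per well, then compounds were added over an 11-point range. After 72 hr at 37C, CellTiterGlo was added and luminescence measured as ATP content.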

[3] = qHTS for Hypoxia signaling pathway (HIF-1) agonists against the NCATS CANVASS Library (AID 1347375); further: potency means the concentration at half of the fitted maximal effect; on activation: 0% is about no effect
Method in brief: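 Cells plated and rested 5 h, compounds pinned in DMSO across 11 concentrations, incubated 17 h at 37C, loaded with CCF4-AM for 2 h, fluorescence read at 460 and 530 nm, then CellTiter-Glo luminescence measured for viability and normalization.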

[4] = qHTS for activators of Nrf2/ARE signaling pathway screened against the NCATS CANVASS Library (AID 1347391); further: nearly all actives have a fitted effect of over 60% in size; further: potency means the concentration at half of the fitted maximal effect; on activation: 0% is about no effect
Method in brief: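 Beta-lactamase reporter signal, read as 460 and 530 nm emission under 405 nm excitation after 2 h CCF4 loading, reflected ARE activation in HepG2 cells treated 16 h with an 11-point series.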

[5] = qHTS for inhibitors of ER calcium dysfunction: SERCaMP assay screened against the NCATS CANVASS Library (AID 1347393); further: nearly all actives have a fitted effect of over 40% in size; further: potency means the concentration at half of the fitted maximal effect;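 on activity change, negative = inhibition: series mostly up to about 77 µM; on the % scale 0 is the no-effect control and ±100 the full control effect; lower secreted reporter signal means inhibitor of ER calcium depletion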
Method in brief: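 SH-SY5Y GLuc-SERCaMP, 1000 cells/well, 4 h attach; cpd 16 h, 37C/5% CO2; thapsigargin (added as 6x 600 nM) 4 h; coelenterazine; luminescence. Reduced reporter release = ER Ca stabilization.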

[6] = Vero-766 cells viability qHTS against the NCATS CANVASS Library: Counterscreen for Zika virus inhibition assay (AID 1347394); further: nearly all actives have a fitted effect of over 60% in size; further: potency means the concentration at half of the fitted maximal effect; on activity change, negative = cytotoxic: series mostly up to about 46 µM; on the % scale 0 is the no-effect control and ±100 the full control effect
Method in brief: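 Uninfected Vero 766 (African green monkey) cells, 1000/well, attached overnight, then exposed 72 h at 37C to compounds (11-point qHTS). Viability read by CellTiter-Glo luminescence; media-only wells served as 100% inhibition.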

[7] = Redox Reaction Profiling qHTS: Assay Interference Panel against the NCATS CANVASS Library (AID 1347401); further: potency means the concentration at half of the fitted maximal effect;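 on activation (redox signal): 100% = activation by 2 µM chloranil control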
Method in brief: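 Fluorescence read-out (525 nm excitation, 598 nm emission) at time zero and after 15 min in the dark tracked resorufin formation. Mix: 5 uM resazurin, 200 uM DTT, HEPES pH 7.3 buffer with NaCl.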

[8] = qHTS for ATAD5 Agonist screened against the NCATS CANVASS Library (AID 1347367);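 further: luciferase reporter driven by ATAD5 which rises upon DNA damage; 0% is about no effect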
Method in brief: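 HEK293T cells stably carrying an ATAD5-controlled luciferase reporter (2000 cells/well) attached for 5 hr, then received compounds in an 11-point series for 16hr at 37C. Luminescence was read after a 30 min room-temperature reagent step.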

[9] = qHTS for Antimalaria activity screened against the NCATS CANVASS Library (AID 1347380); further: nearly all actives have a fitted effect of over 40% in size; further: potency means the concentration at half of the fitted maximal effect;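 on activity change, negative = inhibition: Plasmodium falciparum strain Dd2 asexual parasites grown in red blood cells; series mostly up to about 29 µM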
Method in brief: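 Compounds are titrated over 11 concentrations onto Dd2 parasite cultures (0.3% parasitemia, 2.5% hematocrit). Growth over 72 h at 37C in low oxygen is measured as SYBR Green DNA fluorescence after lysis.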

C[C@@]12CCC[C@@](C)(C(=O)O)[C@H]1CC[C@]13C[C@H]4C[C@H](O[C@@]4(C)C1)[C@H]32
inactive: Potency [1] | Potency [2] | Potency [3] | Potency [4] | Potency [5] | Potency [6] | Potency [7]

C=C1C[C@@]23C=CC(=O)[C@@](C)(CCC(=O)Nc4c(O)ccc(C(=O)O)c4O)C2C[C@@H]1CC3O (stereo partly drawn)
inactive: Potency [1] | Potency [8] | Potency [2] | Potency [3] | Potency [9] | Potency [4] | Potency [5] | Potency [6] | Potency [7]

CO[C@@H]1[C@H](O)[C@@H](C)O[C@@H](OC[C@H]2/C=C/C=C/C(=O)C(C)C[C@H](C)C(O[C@@H]3O[C@H](C)CC4(OC(=O)O[C@@H]4C)C3O)[C@@H](C)/C=C/C(=O)OC2C)[C@@H]1OC (stereo partly drawn)
inactive: Potency [1] | Potency [8]
active: Potency [4] 14.8 µM | Potency [5] 15.3 µM

CC1(C)[C@H](Br)CC[C@]23C[C@]4(C)C(=O)CC12C[C@H]34
inactive: Potency [8] | Potency [2] | Potency [3] | Potency [4] | Potency [5] | Potency [7]

C=C(NC(=O)c1csc(-c2nc3c(cc2O)-c2nc(cs2)C(=O)NC(C(C)O)C(=O)N/C(=C(\C)O)c2nc(cs2)C(=O)NC2c4nc(cs4)C(=O)NC(COC(=O)c4c5c6c(cccc6n4O)COC(=O)[C@@H](OC4C[C@](C)(O)[C@H](N(C)C)[C@H](C)O4)C2OC5)c2nc-3cs2)n1)C(N)=O (stereo partly drawn)
inactive: Potency [1] | Potency [4]
active: Potency [9] 0.334 µM

CC(=O)NC[C@@H]1O[C@H](CC/C=C(C)/C(C)=C/C=O)[C@H](C)C[C@H]1O
active: Potency [5] 34.3 µM
inactive: Potency [1] | Potency [2] | Potency [3] | Potency [9]

CC(C)=CCC[C@@H](C)[C@@H]1CC[C@@]2(C)C[C@H]3C(C)=CC(=O)[C@@H]3/C(C=O)=C\C[C@H]12
inactive: Potency [8] | Potency [4] | Potency [5]
active: Potency [2] 16.6 µM | Potency [6] 20.9 µM

C=CC(=C)CC[C@]1(C)[C@H]2C[C@H](OC(=O)C(C)CC)C=C3[C@H](OC(C)=O)O[C@H](OC(C)=O)[C@@]32[C@H](OC)C[C@@H]1C (stereo partly drawn)
inactive: Potency [8] | Potency [4] | Potency [5]
active: Potency [1] 17.1 µM | Potency [2] 6.05 µM | Potency [9] 0.545 µM

CN1CC[C@]2(c3cccc4c3N[C@@H]3N(C)CC[C@]43[C@@]34CCN(C)[C@@H]3Nc3ccccc34)c3ccccc3N[C@H]12
inactive: Potency [8] | Potency [4] | Potency [5] | Potency [7]
active: Potency [2] 3.72 µM | Potency [9] 1.49 µM

C=C1C(=O)O[C@H]2[C@H]1CC/C(CO)=C\CC[C@@]1(C)O[C@@H]21
active: Potency [1] 23.5 µM | Potency [2] 11.8 µM | Potency [9] 0.0084 µM | Potency [5] 4.31 µM
inactive: Potency [4] | Potency [6] | Potency [7]

CCCCCCCCCCCCCCCC(=O)OC/C=C(\C)CCCC(C)CC(C)C(C)C (stereo not drawn)
inactive: Potency [1] | Potency [2] | Potency [3] | Potency [4] | Potency [5] | Potency [6] | Potency [7]
active: Potency [9] 0.0019 µM

Oc1ccc(/C=C2/c3cc(O)cc(O)c3C(c3ccc(O)cc3)[C@H]2c2cc(O)cc(O)c2)cc1 (stereo partly drawn)
inactive: Potency [1] | Potency [8] | Potency [2] | Potency [3] | Potency [9] | Potency [4] | Potency [5] | Potency [6] | Potency [7]

C/C(=C\[C@H](C)C(=O)CCCC1CC(=O)NC(=O)C1)C(O)[C@@H](C)[C@H](O)C/C=C/CC/C=C/C(=O)O (stereo partly drawn)
inactive: Potency [1] | Potency [8] | Potency [9] | Potency [4] | Potency [5] | Potency [6]

O=C(O)CC1OC(=O)c2c(O)cccc21 (stereo not drawn)
inactive: Potency [1] | Potency [8] | Potency [3] | Potency [4] | Potency [5]

COc1ccc2oc3c(OC)c(OC)c(OC)c(OC)c3c(=O)c2c1
inactive: activation [8] 0.941% [at 9.19 µM] | activity change, negative = cytotoxic [2] -19.7% [at 9.19 µM] | activation [3] 1.59% [at 7.64 µM] | activity change, negative = inhibition [9] -46.5% [at 5.73 µM] | activation [4] 5.78% [at 9.19 µM] | activity change, negative = inhibition [5] -15.7% [at 15.3 µM] | activity change, negative = cytotoxic [6] -1.29% [at 9.19 µM] | activation (redox signal) [7] -9.99% [at 11.4 µM]

C=C1C[C@@]23C=CC(=O)[C@@](C)(CCC(=O)Nc4c(O)ccc(C(=O)O)c4O)C2C[C@@H]1C(O)C3 (stereo partly drawn)
inactive: Potency [8] | Potency [2] | Potency [3] | Potency [9] | Potency [4] | Potency [5] | Potency [6]

C=C1C[C@@]23C=CC(=O)[C@@](C)(CCCC(C)C(=O)O)[C@@H]2C[C@@H]1CC3 (stereo partly drawn)
inactive: Potency [1] | Potency [3] | Potency [9] | Potency [5] | Potency [6] | Potency [7]
active: Potency [4] 16.6 µM

CCC[C@@H](C)/C=C(\C)[C@H](O)[C@H](C)/C=C/CC[C@@H](O)[C@H](C)[C@H](O)[C@H](C)[C@H](O)[C@H](C)[C@H]1O[C@H]([C@H](C)C(=O)O)CC[C@@H]1C
inactive: Potency [5] | Potency [7]
active: Potency [9] 5.94 µM

CNc1ccc(Cl)cc1C(=O)OC[C@]1(C)[C@H]2CC[C@]3(C)[C@@H](C[C@@H](OC)[C@H](C)[C@H]3C3=C(O)C(=O)OC3O)[C@]2(C)CC[C@H]1O (stereo partly drawn)
inactive: Potency [8] | Potency [9] | Potency [4] | Potency [5] | Potency [7]
active: Potency [3] 13.3 µM

C=C[C@]1(C)CC[C@@H]([C@H](C)C(=O)/C=C/C(C)C)O1
inactive: Potency [8] | Potency [2] | Potency [4]

CCCCCCCCC[C@@H]1C[C@@H]2CC[C@H]3[C@@H](C(=O)OCCCCN=C(N)N)[C@@H](C)N=C(N1)N23
active: Potency [2] 2.05 µM | Potency [9] 1.64 µM
inactive: Potency [1] | Potency [8] | Potency [4] | Potency [5]

CO[C@@H]1[C@H](O)[C@@H](C)O[C@@H](OC[C@@H]2C(C)OC(=O)/C=C/[C@H](C)C(O[C@@H]3O[C@H](C)CC4(OC(=O)O[C@@H]4C)C3O)[C@@H](C)CC(C)C(=O)CC[C@H]3OC23)[C@@H]1OC (stereo partly drawn)
inactive: Potency [8] | Potency [9] | Potency [7]

CN1CC[C@]2(c3cccc4c3N[C@@H]3N(C)CC[C@]43[C@@]34CCN(C)[C@@H]3Nc3c([C@]56CCN(C)[C@H]5Nc5ccccc56)cccc34)c3ccccc3N[C@H]12
inactive: Potency [8] | Potency [4] | Potency [5] | Potency [7]
active: Potency [2] 2.64 µM | Potency [6] 20.9 µM

C=C1C[C@@]23C=CC(=O)[C@@](C)(CCC(=O)Nc4c(OC5O[C@H](CO)[C@@H](O)[C@H](O)[C@H]5O)ccc(C(=O)O)c4O)C2C[C@@H]1CC3 (stereo partly drawn)
inactive: Potency [2] | Potency [9] | Potency [4] | Potency [5] | Potency [6]

C/C=C/C(=O)[C@@H](C)C1=CC(=O)C2=C(O[C@@]34CC[C@H](O)C(C)(C)[C@@H]3CC[C@H](C)[C@@]4(C)C2)C1=O
inactive: Potency [8]
active: Potency [1] 9.35 µM | Potency [2] 3.32 µM | Potency [4] 1.86 µM

C=C1C(=O)C[C@H]2C[C@@H]1[C@]2(C)CCC=C(C)C
inactive: Potency [1] | Potency [8] | Potency [3] | Potency [7]
active: Potency [4] 16.6 µM | Potency [5] 19.3 µM

CC(C)=CCC/C(C)=C/Cc1c(O)c(CC=C(C)C)c(O)c2c(=O)c3cc(O)ccc3oc12
active: Potency [2] 23.5 µM | Potency [3] 13.3 µM | Potency [4] 2.63 µM | Potency [6] 26.3 µM

C1=C2CCCN[C@@H]2[C@@H]2CCN3CCCC[C@@H]3[C@H](C1)C2
inactive: Potency [2] | Potency [3] | Potency [4] | Potency [5] | Potency [7]

C[C@@H](O)[C@H]1OC(=O)C=C2[C@]3(C)[C@H]4[C@H](OC(=O)[C@@]4(C)[C@@H](O)[C@H]4O[C@H]43)[C@H]3O[C@@]231
active: Potency [2] 1.48 µM | Potency [9] 0.594 µM | Potency [6] 9.33 µM
inactive: Potency [1] | Potency [3] | Potency [5] | Potency [7]

COc1ccc(/C=C2\COc3cc(O)ccc3C2=O)cc1
active: Potency [4] 8.31 µM
inactive: Potency [1] | Potency [8] | Potency [2]

C/C(=C\[C@H](C)C(=O)CCCC1CC(=O)NC(=O)C1)[C@@H]1OC(=O)/C=C/CC/C=C/C[C@@H](O)[C@@H]1C
active: Potency [2] 1.05 µM
inactive: Potency [8] | Potency [4] | Potency [5] | Potency [6]

COc1ccc(CCCc2cc(O)c(OC)c(O)c2)c(O)c1O
active: Potency [2] 0.0148 µM | Potency [7] 21.5 µM
inactive: Potency [1] | Potency [3] | Potency [6]

C[C@@H]1C[C@H]2C[C@]3(CCCCN3C)[C@@H]3C[C@H]2[C@H](C1)N(C)C3
inactive: Potency [1] | Potency [6]
active: Potency [2] 18.7 µM | Potency [5] 30.5 µM

C/C1=C\CC(=O)/C=C/C=C\c2csc(n2)[C@@H](C)NC(=O)C[C@@](S)([C@@H](C)C(=O)O)CC1
inactive: Potency [1] | Potency [8] | Potency [2] | Potency [3] | Potency [9]
active: Potency [4] 18.6 µM

COc1c(O)cc2oc(-c3ccccc3)cc(=O)c2c1O
active: Potency [4] 13.2 µM | Potency [5] 34.3 µM
inactive: Potency [2]

CC(C)(Br)[C@@H](Cl)C[C@H](Br)[C@](C)(Cl)/C=C/Br
inactive: Potency [8] | Potency [9] | Potency [6]
active: Potency [2] 13.2 µM | Potency [5] 21.6 µM | Potency [7] 30.4 µM

CN1C(=O)[C@]23SS[C@@]1(C)C(=O)N2[C@H]1Nc2ccccc2[C@]1(c1c[nH]c2ccccc12)[C@@H]3O
active: Potency [2] 0.296 µM | Potency [4] 1.86 µM
inactive: Potency [3] | Potency [5]
